Screens from PubChem BioAssay.
BAZ2B inh: inhibitors of human BAZ2B bromodomain. AlphaScreen BAZ2B-H3K14Ac peptide displacement. 360,000 compounds, 4.4% hits. Potency, µM (top dose mostly 114 µM), for inactives: at the highest dose activity change, negative = inhibition, hits mostly inhibitors. Q9UIF8; further: potency means the concentration at half of the fitted maximal effect; on the % scale 0 is the no-effect control and ±100 the full control effect; nearly all actives have a fitted effect of over 60% in size
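BAZ2B (50 nM) with biotin-H3(5-23)K14Ac peptide (50 nM) in PBS pH 7.4, 0.01% Tween-20, preformed 30 min, then compound 30 min at room temperature; top concentration 110uM. AlphaScreen streptavidin donor/nickel chelate acceptor beads (10 ug/mL final), 20 min dark, signal read.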
CtBP-E1A inh: blocks the CtBP interaction with E1A. AlphaScreen GST-E1A/His-CtBP binding, 1536-well; hits give low values. activity change, % (no concentration beside the values). 340,000 compounds, 0.49% hits; in the data active means activity change below about -65%; inconclusive means mostly about -30% to -63%; further: on the % scale 0 is the no-effect control and ±100 the full control effect
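AlphaScreen with 125 nM GST-E1A and 125 nM His-CtBP (5X stocks) in Tris pH 8.0, 300 mM NaCl, BSA, Tween 20, TCEP. Compounds preincubated 2 h at 37 deg C, then glutathione donor/nickel acceptor beads added for 1 h at 37 deg C in dark.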
Six1-Eya2 inh: blocks human Six1 binding to Eya2; Q15475+O00167; AlphaScreen GST-Six1/His-Eya2 binding, biochemical; hits give low values; activity change, % (test concentration not listed); 360,000 compounds, 0.56% hits; in the data active means activity change below about -65%; inconclusive means mostly about -30% to -63%; further: on the % scale 0 is the no-effect control and ±100 the full control effect
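GST-Six1 + His-Eya2 (5X stock: 250/500 nM); Tris pH 8.0, 300 mM NaCl, 0.05% BSA, 0.02% Tween 20; GSH donor/Ni acceptor beads; 1 h 37 °C dark; AlphaScreen readout.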
G9a inh: inhibitors of human histone lysine methyltransferase G9a. Q96KQ7. 350,000 compounds, 8.8% hits. AID 504332. Potency, µM (top dose mostly 102 µM), without a hit: at the top dose activity, negative = inhibition, most hits filed as inhibitors. G9a H3K9 monomethylation, AlphaScreen, 2 h; further: potency means the concentration at half of the fitted maximal effect; on the % scale 0 is the no-effect control and ±100 the full control effect; nearly all actives have a fitted effect of over 75% in size
Target sequence (Q96KQ7 913-1193 limits assumed): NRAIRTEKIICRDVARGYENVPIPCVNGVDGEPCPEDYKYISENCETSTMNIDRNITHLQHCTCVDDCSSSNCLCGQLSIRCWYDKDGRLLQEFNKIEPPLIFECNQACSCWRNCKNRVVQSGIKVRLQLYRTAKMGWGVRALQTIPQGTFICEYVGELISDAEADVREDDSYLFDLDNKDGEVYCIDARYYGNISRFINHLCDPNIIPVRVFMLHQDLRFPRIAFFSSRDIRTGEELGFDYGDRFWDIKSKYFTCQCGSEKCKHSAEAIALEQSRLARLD
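Readings reflect AlphaScreen signal from monomethyl-H3K9 antibody detection. HMT at 20 nM; substrate b-H3K9 500 nM; cofactor SAM 20 uM; 2 h RT reaction; compounds tested as titrations in qHTS with 15 min preincubation.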
JMJD2A Tudor inh: JMJD2A Tudor domain (human) inhibition; O75164; AID 504339; 390,000 compounds, 4.4% hits; AlphaScreen JMJD2A-Tudor / H3K4me3 peptide binding; Potency, µM (top dose mostly 114 µM), for inactives: at the highest dose activity change, negative = inhibition, usual class: inhibitors; further: potency means the concentration at half of the fitted maximal effect; on the % scale 0 is the no-effect control and ±100 the full control effect; nearly all actives have a fitted effect of over 50% in size
HP1b binding inh: HP1-beta chromodomain-methylated histone interaction inhibition. AlphaScreen HP1-beta / biotin-H3K9me3 peptide binding. Potency, µM (series often up to 114 µM), inactives show top-dose activity change, negative = inhibition, most hits filed as inhibitors. 390,000 compounds, 0.56% hits. AID 540317; further: potency means the concentration at half of the fitted maximal effect; nearly all actives have a fitted effect of over 70% in size
Target sequence (P83916 whole entry, looked up): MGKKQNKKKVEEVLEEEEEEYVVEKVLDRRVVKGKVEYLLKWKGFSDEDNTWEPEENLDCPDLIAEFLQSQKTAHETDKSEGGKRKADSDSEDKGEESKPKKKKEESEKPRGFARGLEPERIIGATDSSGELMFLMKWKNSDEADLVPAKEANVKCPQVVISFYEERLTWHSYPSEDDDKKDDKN
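AlphaScreen: HP1-beta (50 nM) preformed 30 min with biotin-H3(1-18)K9me3 peptide (50 nM) in PBS pH 7.4, 0.01% Tween-20. Compound added for 30 min at RT, then streptavidin donor/nickel chelate acceptor beads (10 ug/mL) for 30 min.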
An asterisk follows results filed as active; ? = inconclusive; . = not tested or not shown; [ ] = another dose, or the depositor's remark. Most compounds without a hit are left out; they make up all but 10% or so of the library. Unless noted, the call rests on the fitted dose curve; in most records, active means well fitted inhibition curve with a large enough effect; inconclusive means small, poorly fitted or top-dose-only effect; inactive means no such curve, though single readings can be large or run the other way.

SMILES | BAZ2B inh | CtBP-E1A inh | Six1-Eya2 inh | G9a inh | JMJD2A Tudor inh | HP1b binding inh
Fc1ccc(/C=N/N2CCN(Cc3ccccc3)CC2)cc1 | 45µM* | 4 | -30 | 79µM* | ? | ?
COc1ccc(C(Nc2cc(C)ccn2)c2ccc3ccc(C)nc3c2O)cc1 (centres undefined) | -25% | -8 | -12 | 4µM* | ? | -13%
CCOc1ccccc1NC(=O)CSc1nc2ccccc2nc1Cc1ccc(C)cc1 | -9% | . | . | 43%[59 µM] | -26% | 13%[57 µM]
O=C(CSc1nc2[nH]ncc2c(=O)[nH]1)Nc1cccc(Cl)c1 | -20% | -1 | -10 | ? | -1% | 37%
c1c(CC2CCCC2)nnn1C[C@H]1CC[C@@H]([C@@H]2CC[C@H](Cn3cc(CC4CCCC4)nn3)O2)O1 | -26% | 7 | -8 | 40µM* | -8% | 31%
CC(=O)c1cc(-c2ccccc2)n(CCC(=O)Nc2nc3c(C)cccc3s2)c1C | 4% | . | . | 6%[59 µM] | -1% | 13%
Cc1ccn2c(=O)cc(COc3ccc(NC(=O)c4ccccc4F)cc3)nc2c1 | 6% | . | . | 12%[59 µM] | -11% | 21%[57 µM]
Cc1cc(C)nc(N2N=C(C(C)(C)C)CC2=O)n1 | -38% | 3 | 3 | 3.5µM* | ? | 32%
COc1ccc(-c2c3c([nH]c(=S)c2C#N)CCC3)cc1 | 1% | -1 | -1 | ? | 45µM* | -16%
CC1CCC(C(=O)c2c(O)c3ccccc3oc2=O)CC1 (centres undefined) | 9% | -7 | -13 | 50µM* | -19% | 15%
Cc1ccc(OCC(=O)N(C)CC(=O)NCc2ccco2)c(Br)c1 | 50µM* | 6 | 3 | 56µM* | 35µM* | ?
O=C(Nc1ccc(N2CCN(C(=O)c3ccco3)CC2)cc1)c1ccc(Br)cc1 | -17% | . | 3 | 0% | -9% | 37%
CC(=O)N(/N=C1/C(=O)Nc2ccccc21)c1ccccc1 | -37% | -11 | -7 | 14µM* | ? | ?
C=C1CCN(C(CC(C)C)C(=O)NCc2ccc(OC)cc2)S(=O)(=O)c2ccccc21 (centres undefined) | . | . | . | . | -9% | 15%
Cc1ccc(C)c(S(=O)(=O)c2cn(C)c3cc(N4CCCCC4C)c(F)cc3c2=O)c1 (centres undefined) | -8% | . | . | -13%[59 µM] | -24% | 34%
CC1CN(CCCCOc2cccc(Oc3ccccc3)c2)CC(C)O1 (centres undefined) | 35µM* | 16 | 7 | -125%[59 µM] | 0.89µM* | ?
CCOC(=O)C1CCN(S(=O)(=O)c2ccc3c4c2CC(=O)N4CC(C)S3)CC1 (centres undefined) | -27% | -13 | 9 | 35µM* | -16% | 25%
CCN(CC)S(=O)(=O)c1ccc(N2CCOCC2)c(NS(=O)(=O)c2cccs2)c1 | 12% | 7 | 3 | 4%[2.33 µM] | 1% | 41%
COc1ccc(/C(C)=N/Nc2nc(C)cc(-c3ccccc3)n2)cc1 | . | -3 | 1 | . | -17% | 19%
COCc1nnc(NC(=O)c2ccc(S(=O)(=O)N3CCCCCC3)cc2)o1 | ? | -9 | -14 | 36% | 79µM* | 69%
O=S(=O)(Nc1nc2ccccc2nc1N1CCN(c2ccccn2)CC1)c1ccc(Cl)cc1 | -36% | -1 | -7 | ? | ? | 14%
Cc1noc(NS(=O)(=O)c2ccc(N/C=C/C(=O)c3ccc4c(c3)OCO4)cc2)c1C | ? | ? | ? | 79µM* | -21% | 12%
O=C(Nc1ccccc1)c1ccccc1NC(=O)C1CCCCC1 | -1% | 13 | 0 | ? | -14% | 22%
CCCCNC(=O)CN1CCN(c2ncc(NC(=O)c3ccc(Cl)cc3)cc2C(=O)O)CC1 | 50µM* | . | . | ? | 79µM* | -31%
CC1CCCC(N2CCN(C(=O)c3ccccc3F)CC2)C1 (centres undefined) | -2% | 8 | 6 | -5% | -5% | 40%
SMILES | BAZ2B inh | CtBP-E1A inh | Six1-Eya2 inh | G9a inh | JMJD2A Tudor inh | HP1b binding inh
O=c1c2ccccc2c(C=NCc2ccccn2)c(O)n1-c1ccccc1Cl | ? | 0 | 5 | ? | ? | -17%
COc1ccc(-n2cc(-c3ccccc3)c3c(SC(C)C(C)=O)ncnc32)cc1 (centres undefined) | -4% | . | . | 38%[59 µM] | -16% | 44%
Cn1cccc1Cc1nnc(SCC(=O)Nc2ccccc2)n1-c1ccc(F)cc1 | ? | 11 | -4 | 45µM* | ? | 36%
C#CCOCCOCCOCCNc1nc(N2CCN(C(=O)[C@H](CCC(=O)O)n3cc(C(N)[C@H](C)CC)nn3)CC2)nc(N2CCN(C(=O)[C@H](Cc3cc4ccccc4[nH]3)n3cc(C(N)[C@H](C)CC)nn3)CC2)n1 (some centres undefined) | 50µM* | . | . | -8%[12.7 µM] | . | .
CCOC(=O)c1[nH]c(C)c(CCC(=O)Nc2cccc(SC)c2)c1C | -22% | . | . | ? | -33% | -6%[57 µM]
COc1ccc(-c2nnc(SCC(=O)N3CCCCC3)o2)cc1 | -12% | 4 | 8 | -3% | -10% | -4%
C/C(=N\Nc1ccc(F)cc1F)c1ccc(Br)s1 | -2% | 10 | -7 | 8.9µM* | -15% | ?
Cc1ccc(C(=O)Nc2nc3ccccc3c(=O)s2)cc1 | ? | 9 | 5 | 8.9µM* | 89µM* | 17%
CCOC(=O)c1ccc(N2C(=O)CC(SCC(=O)Nc3ccc(S(N)(=O)=O)cc3)C2=O)cc1 (centres undefined) | -4% | -3 | 1 | 32µM* | -16% | 33%
O=C(O)c1cc(NC(=O)c2cccc(N3C(=O)c4ccccc4C3=O)c2)cc(C(=O)O)c1 | -15% | -4 | -3 | . | -15% | 12%
N#Cc1c(-c2ccc(Cl)cc2)cc(-c2ccccc2)nc1SCC(=O)O | 56µM* | . | -2 | ? | -26% | 46%
COc1cccc(C2CC(=O)Nc3cc(OC)c(OC)c(OC)c32)c1OC(C)C (centres undefined) | -19% | . | . | -13%[59 µM] | -23% | 21%
CCC(=O)Nc1nnc(-c2ccccn2)o1 | 28µM* | 11 | -29 | 4.5µM* | 5.6µM* | 5%
COc1cccc(OCc2nc3ccccc3n2C)c1 | -1% | . | . | -6%[59 µM] | 7% | 36%
Oc1c(C(c2ccccc2)N2CCC3(CC2)OCCO3)sc2nc(-c3ccco3)nn12 (centres undefined) | -20% | . | . | -2%[59 µM] | -19% | 6%
Cc1nc(S/C(=C/c2ccc(-c3cc(Cl)ccc3C)o2)C(=O)O)n[nH]1 | -33% | -6 | -4 | . | 45µM* | 13%
Cc1ccc(S(=O)(=O)Nc2ccc(N3CCCCC3)cc2)cc1 | 35µM* | ? | -15 | 22µM* | ? | ?
CCc1nnc(N/N=C/c2ccc(O)c(OC)c2)n1N | 0% | -15 | -3 | -12%[0.501 µM] | -13% | 63%
CC(=O)N1CCC(C(=O)Nc2nnc(C(C)C)s2)CC1 | . | . | . | . | -9% | 8%
COc1ccc(OCC(=O)Nc2ccccc2OC)cc1 | -4% | -12 | 1 | 3%[59 µM] | 7% | 25%
CN1CCN(c2ccc(S(=O)(=O)N3CCCCC3)cc2NC(=O)COc2ccc([N+](=O)[O-])cc2)CC1 | 2% | 0 | 0 | ? | -20% | -11%
O=C(CNC(=O)c1ccccc1)OC(C(=O)c1ccccc1)c1ccccc1 (centres undefined) | -7% | 7 | 3 | 23%[59 µM] | -4% | 55%
COCCCNC(=O)c1c(NC(=O)c2cc(=O)c3ccccc3o2)sc2c1CCCC2 | 24% | . | . | 23%[59 µM] | -9% | 55%
